# Data: PubChem BioAssay (NCI)
# Where “and” joins values, the source holds several entries; their conditions need not be identical. Identical values can stand only once. This is part of a sample that, as a whole, favours compounds with a hit. Of some 79,000 tested, about 15% had one in any assay. Values without a mark were called inactive. Calls of active or inactive are those of the source. Cut-off read from the data, not from the text of the source: active = growth inhibition above about 70%; inactive = the rest. Where a SMILES comes first, the peptide text is derived from it. The star is where a group is joined. Cbz = O=C(OCc1ccccc1)*; OBn = c1ccc(CO*)cc1; NHNH2 = NN*
# Columns and labels:
# [1] = NCI Yeast Anticancer Drug Screen. Data for the rad50 strain (AID 155);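 note: 0% = growth of vehicle-only cultures of the same strain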; conditions: S. cerevisiae rad50 strain growth inhibition, hits give high values; at 50.0 µM unless noted
# Method in brief: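 Yeast carrying a defined DNA repair defect were exposed to test compounds, and growth was compared with vehicle-treated controls to give percent inhibition.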
# [2] = NCI Yeast Anticancer Drug Screen. Data for the mec2-1 strain (AID 157); conditions: S. cerevisiae mec2-1 strain, hits give high values; at 50.0 µM unless noted
# Method in brief: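 Readout is yeast growth inhibition, normalised to vehicle-treated controls, in the mec2-1 strain exposed to compound.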
# [3] = NCI Yeast Anticancer Drug Screen. Data for the sgs1 mgt1 strain (AID 161);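 note: 0% = growth of cultures given vehicle only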; conditions: S. cerevisiae sgs1 mgt1 strain, hits give high values; at 50.0 µM unless noted
# Method in brief: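 Growth of a repair-deficient yeast mutant was monitored after compound treatment and expressed as inhibition relative to vehicle-treated cultures.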
# [4] = NCI Yeast Anticancer Drug Screen. Data for the cln2 rad14 strain (AID 165);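 note: 0% = growth equal to vehicle treated cultures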; conditions: S. cerevisiae cln2 rad14 strain, hits give high values; at 50.0 µM unless noted
# Method in brief: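 Relative to vehicle controls, growth inhibition of compound-treated cln2 rad14 yeast was recorded.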
# [5] = NCI Yeast Anticancer Drug Screen. Data for the bub3 strain (AID 167); conditions: S. cerevisiae bub3 mutant strain, hits give high values; at 50.0 µM unless noted
# Method in brief: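 Compounds were applied to a genetically altered yeast strain carrying a cell-cycle control defect. Growth inhibition was scored against vehicle-treated controls.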
# [6] = NCI Yeast Anticancer Drug Screen. Data for the mlh1 rad18 strain (AID 175); conditions: S. cerevisiae mlh1 rad18 strain growth inhibition, hits give high values; at 50.0 µM unless noted
# Method in brief: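 Test agents were incubated with a yeast strain of defined genotype (DNA damage repair defect). Inhibition of growth was derived by comparison with vehicle-exposed cultures.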
SMILES,growth inhibition [1],growth inhibition [2],growth inhibition [3],growth inhibition [4],growth inhibition [5],growth inhibition [6]
CC(C)N1C(=O)c2cccc(Cl)c2C1=O (tested in a mixture with another compound),10.8%,4.1%,37.3%,37.6%,-7.85%,1.4%
S=c1[nH]nc2scnn12,-2.85%,3.55%,4.25%,-45.5%,7.4%,-9.3%
Cn1cc2c([N+](=O)[O-])cccc2n1,5.35%,3.75%,14.7%,-4.6%,-0.9%,13.2%
CC(=O)NC1=NC(=O)/C(=C/c2ccccc2Cl)N1C,-45.7%,-53.8%,-10.9%,8%,-8.85%,28.6%
CC(C)CCn1c(=O)c2c(ncn2C)n(C)c1=O,21.9%,20.3%,22.9%,10.2%,-0.5%,13.2%
O=C1OC(OC2CCCCC2)(c2ccccc2)c2ccccc21 (centres undefined),-25.1%,-7.75%,-0.15%,-23.5%,-1.65%,-5.55%
CN(CCO)CCCC1COc2ccccc2O1 (centres undefined),-31.6%,-39.1%,-21.1%,6.5%,-8.65%,-8.35%
CC(=O)c1ccc(N=CC2CCCCC2=O)cc1 (centres undefined),-8.35%,2.7%,17.1%,-30.1%,-2.9%,-13.9%
CCOC(=O)CN1C(=O)/C(=C2\SC(=S)N(CC(=O)OCC)C2=O)SC1=S,19.1%,9.95%,16.1%,7.7%,-3.9%,9.4%
O=C(/C=C/c1ccccc1)c1ccccc1,-1.8% and -29.8%,10.3% and -6.35%,-8.65% and -18.8%,-41% and -36.2%,21.7% and 1.7%,14.3% and -22.3%
COc1cc(C2c3cc4c(cc3[C@H](OCCN(C)C)[C@@H]3COC(=O)C23)OCO4)cc(OC)c1O (some centres undefined),83.2% (active),87.7% (active),83.3% (active),67.8%,78.2% (active),82.6% (active)
O=Cc1ccccc1OCCOc1ccccc1C=O,8.7%,1.35%,10.2%,-24%,9.4%,19.1%
CCOC(=O)CCC(NC(=O)OCc1ccccc1)C(=O)NC(CCC(=O)OCC)C(=O)NN (centres undefined) (Cbz-Glu(OEt)-Glu(OEt)-NHNH2; configuration not given here),2.65%,7.75%,2.5%,11.8%,23.2%,27.3%
Cn1cnc([N+](=O)[O-])c1Sc1ncn[nH]1,-3.45% and 6%,3.3% and -1.85%,8.45% and 2.6%,0.35% and 24.6%,4% and 21.8%,-54.3% and 0.9%
CCCCCC=C(C(=O)OCC)C(=O)OCC,22.9%,-1.7%,-4.15%,12.3%,-30.4%,11.1%
Cc1nnc2sc(N/N=C/c3ccccc3)nn12,-35.5%,-29.9%,-69.2%,-13.8%,-10.1%,-71.3%
O=C(O)CCc1cnc[nH]1,-0.7%,-1.8%,1.2%,22.5%,14.6%,2.3%
CCCCCCCCCCCCC(C)O (centres undefined),-23.2%,-50.1%,-18.8%,5.05%,-21.1%,-24.8%
NC(N)=NS(=O)(=O)c1ccc(N=NC2=C(O)C(c3ccccc3)N(c3ccccc3)C2=O)cc1 (centres undefined),6.35%,22.1%,35.5%,0.3%,0.45%,33%
CC(=O)C(C)(CC#N)C(CC=O)CCC#N (centres undefined),15.9%,4.7%,10.2%,-1.45%,14%,-1%

SMILES,growth inhibition [1],growth inhibition [2],growth inhibition [3],growth inhibition [4],growth inhibition [5],growth inhibition [6]
O=c1/c(=C/c2ccccc2[N+](=O)[O-])sc2nc3ccccc3n12,-16.6%,-21.4%,-25.9%,-12.7%,-21.9%,-47.2%
CC(CC(O)C(=O)O)CC(C)(C)C (centres undefined),-5.95%,8.7%,-7.15%,-7.3%,22.3%,2.6%
NC(=O)c1ccccc1NC(=O)C(=O)C(C(=O)c1ccc(Cl)c(Cl)c1)C1OC(=O)c2ccccc21 (centres undefined),53.2%,46.9%,32.9%,67.5%,57.9%,44.6%
Cc1cccc(NC(=O)c2ccc(Cl)cc2Cl)c1,9.1%,14.1%,6.8%,13.6%,21.3%,22.2%
COC(=O)c1cc(C(=O)OC)c(CC(=O)C(=O)NC2C3CC4CC(C3)CC2C4)nc1CC(=O)C(=O)NC1C2CC3CC(C2)CC1C3 (centres undefined),0.5%,25.2%,-11.9%,10.2%,13.7%,10.9%
Cc1cc(C(c2ccccc2)n2c3ccccc3c3ccccc32)cc(C)c1O (centres undefined),6.5%,11.3%,8.45%,0.25%,-7.55%,16.4%
O=C1CCCCC(=O)NCCCCCCN1,-7.95%,-2.65%,-18.4%,-21.4%,-12.4%,1.85%
C=C(Br)CN(C#N)CC(=C)Br,-24.4%,-18.1%,13.8%,-4.25%,-10.5%,-56.9%
COc1cc(OC)c(NC(=O)C2=C(C)NC(C)=C(C(=O)Nc3cc(Cl)c(OC)cc3OC)C2c2cccc([N+](=O)[O-])c2)cc1Cl,9.25%,23.9%,22.9%,36.1%,14.4%,3.7%
CCC(=O)Nc1ccccc1Cl,3.6%,-1.1%,-15.4%,-42.6%,-1.95%,4.95%
O=C1NC(N/N=C\C(O)C(O)C(O)CO)=N/C1=C/c1ccc(Cl)cc1 (centres undefined),43.2% and 45.5%,37% and 43%,44.8% and 35.1%,36.8% and 26.8%,38.1% and 43%,14.8% and 38.6%
Cc1cccc(C)c1NC(=S)N/C=C(\C#N)C(N)=O,-53.2%,-72.2%,-25%,-21.6%,-8.65%,-49.4%
Cc1ccc2ccccc2c1CN(C)C,4.7%,-1.05%,-8.6%,-61%,-3.45%,-12.7%
CN(C)CCN1CC2Cc3ccccc3C1c1ccccc12 (centres undefined),24.1%,-6.5%,-3.5%,28.9%,43.4%,9.1%
O=C(Nc1ccccc1Cl)c1cc2cc(N=Nc3ccc(Br)cc3)ccc2oc1=O,0.55%,9.75%,-3.8%,9.6%,-7.05%,-3.5%
O=C1C2C(c3ccccc3)NC(c3ccccc3)C1C(c1ccccc1)NC2c1ccccc1 (centres undefined),-13.4%,-8.5%,-35.6%,-18.1%,-65%,0.9%
CN(C)C(=O)NN1CCCCCC1,7.25%,13.9%,-14.2%,-14.7%,13.3%,-13.3%
COc1ccc2nc3cc([N+](=O)[O-])ccc3c(NCCCN(CCO)CCO)c2c1,-6.7%,-1.75%,6.9%,1.75%,7.75%,2.6%
COC(=O)C(Cc1ccc(O)cc1)NC(=O)C(CC(=O)OCc1ccccc1)NC(=O)OCc1ccccc1 (centres undefined) (Cbz-Asp(OBn)-Tyr-OMe; configuration not given here),-11.3%,-5.95%,-0.7%,-3.45%,-21.4%,0.55%
